Assay outcomes from PubChem BioAssay.
An excerpt weighted towards active compounds, which were near 2.9% of everything screened.
proKLK7 act: proKLK7 zymogen activators, primary screen, biochemical, fluorescence intensity | Kallikrein-7 (Homo sapiens), P49862 | purified proKLK7, EDANS-DABCYL substrate fluorescence; 100% is mature enzyme control, 0% vehicle | activation, % at 7 µM | actives 0.9% (n = 370,000) | AID 652039, 2013;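 active = activation above the mean of all tested compounds plus 3 SD, computed per campaign excluding outliers beyond control limits, cut at about 13% in these data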
PLC-gamma1 inh: PLC-gamma1 enzyme inhibitors, primary screen, biochemical, fluorescence, purified enzyme; fluorogenic substrate; inhibition, % at 12.2 µM; actives 0.84% (n = 370,000); AID 720700, 2013; in the data active = inhibition above about 9.5%
ADAM10 inh: human ADAM10 inhibitors, primary screen, biochemical, QFRET, HTS | Disintegrin and metalloproteinase domain-containing protein 10 (Homo sapiens), O14672 | recombinant ADAM10, EDANS/DABCYL FRET peptide cleavage, 3 h | inhibition, % at 7 µM | actives 0.62% (n = 370,000) | AID 720582, 2013;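 active = inhibition above a per-campaign cutoff equal to the mean of compounds falling between control-based bounds plus 3 SD, cut at about 20% in these data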
PLCb3 inh: human PLC-beta3 inhibitors, primary screen, biochemical, fluorescence; actives 0.18% (n = 370,000); AID 720704, 2013; inhibition, % at 12.2 µM; Purified PLC-beta3, fluorogenic substrate; in the data active = inhibition above about 11%
ADAM17 inh: ADAM17 inhibitors, primary screen, biochemical, QFRET; Disintegrin and metalloproteinase domain-containing protein 17 (Homo sapiens), P78536; recombinant ADAM17, EDANS/DABCYL FRET peptide cleavage; inhibition, % at 6.95 µM; actives 0.83% (n = 370,000);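 active = inhibition above the mean of compounds lying between control limits plus 3 SD, set per campaign, cut at about 8.5% in these data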
Target sequence (P78536 215-824 limits assumed): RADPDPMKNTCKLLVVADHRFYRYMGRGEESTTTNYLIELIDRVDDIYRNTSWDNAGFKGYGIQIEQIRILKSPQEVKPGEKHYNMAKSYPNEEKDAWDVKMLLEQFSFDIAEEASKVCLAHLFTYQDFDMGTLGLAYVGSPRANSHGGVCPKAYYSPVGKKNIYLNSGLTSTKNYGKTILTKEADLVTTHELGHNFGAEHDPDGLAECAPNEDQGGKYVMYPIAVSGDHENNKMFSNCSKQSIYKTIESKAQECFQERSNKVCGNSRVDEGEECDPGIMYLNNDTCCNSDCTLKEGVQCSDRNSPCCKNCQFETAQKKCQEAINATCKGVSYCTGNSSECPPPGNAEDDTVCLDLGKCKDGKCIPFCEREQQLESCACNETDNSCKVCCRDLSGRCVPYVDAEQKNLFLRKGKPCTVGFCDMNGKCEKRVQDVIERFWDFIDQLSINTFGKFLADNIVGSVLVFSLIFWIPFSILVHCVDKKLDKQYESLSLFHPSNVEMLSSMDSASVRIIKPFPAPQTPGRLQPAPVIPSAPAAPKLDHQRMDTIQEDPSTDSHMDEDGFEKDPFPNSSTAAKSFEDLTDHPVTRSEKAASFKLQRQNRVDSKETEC
KLK7 act conf: proKLK7 zymogen activators, confirmation, biochemical, fluorescence intensity, triplicate; purified proKLK7, EDANS-DABCYL substrate fluorescence; scaled: vehicle 0, mature enzyme 100; AID 686949, 2013; shares compounds with proKLK7 act; actives 68% (n = 3,200); activation, % at 7 µM;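 active = activation, as change over the incubation, above the mean of all tested compounds plus 3 SD, cut at about 13% in these data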
EDANS-DABCYL int: EDANS-DABCYL substrate optical interference, artefact control for kallikrein-7 zymogen activator project, biochemical, fluorescence intensity, high throughput. actives 80% (n = 3,200). no enzyme, 4 h; solvent 0%, active enzyme control 100%. activation, % at 7 µM. shares compounds with proKLK7 act;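 active = activation above the all-compound mean plus 3 SD, ignoring values outside control-based bounds, cut at about 4.8% in these data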;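 also: value is the 4 h activation minus the activation read at time zero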
Hits are given with their value; . = inactive; / = no result shown.

SMILES | proKLK7 act | PLC-gamma1 inh | ADAM10 inh | PLCb3 inh | ADAM17 inh | KLK7 act conf | EDANS-DABCYL int
CCCc1cc(=O)oc2c(CN3CCN(C)CC3)c(O)c(Cl)cc12 | 60 | . | . | . | . | 71 | 76
COc1ccc(C(=O)Nc2ccc(NC(=O)c3ccco3)c(Cl)c2)cc1OC | 15.7 | . | . | . | . | . | .
COc1cccc(C(C(=O)NC2CCCC2)N(C(=O)c2ccco2)c2ccc(C(C)=O)cc2)c1OC (stereo not drawn) | . | . | . | . | . | / | /
COc1ccc(S(=O)(=O)n2nc(OC(=O)c3cccs3)cc2N)cc1 | . | . | . | . | . | / | /
Cc1cccc(/C=N/NC(=O)Cn2nccc2C)n1 | . | . | . | . | . | / | /
Cc1ccccc1C(=O)N(C)[C@H]1C[C@H]2c3[nH]c4ccccc4c3CCN2C(=O)[C@H]1[C@H](C)O | 78 | . | . | . | . | 27 | 27
CC1(C(=O)NS(=O)(=O)c2cccc(F)c2)CCN1C(=O)Cc1ccc(-c2ccccc2)cc1 (stereo not drawn) | . | . | . | . | . | / | /
CCCCC1(C)Nc2ccccc2-c2nc3ccccc3n21 (stereo not drawn) | 63 | . | . | . | . | . | .
Cc1nn(CC(=O)O)c(C)c1C | . | . | . | . | . | / | /
CN(C(=O)c1cc2c(=O)n3ccccc3nc2n1C)C1CCCCC1 | 69 | . | . | . | . | 74 | 81
O=C1c2ccccc2NC2(CCCC2)N1NS(=O)(=O)c1ccccc1 | 36.8 | . | . | . | . | 31.0 | 28.0
Cc1c(NC(=O)C2CCCN(S(=O)(=O)c3cccc4ccccc34)C2)c(=O)n(-c2ccccc2)n1C (stereo not drawn) | . | . | . | . | . | / | /
CC1(C)Cc2c(sc(NC(=O)c3ccc4c(c3)OCCO4)c2C(N)=O)C(C)(C)N1 | . | . | . | . | . | / | /
CCCc1cc(NCCCO)n2c(nc3ccccc32)c1C#N | 17 | . | . | . | . | . | .
CC(C)c1c(O)ccc2c1CC[C@H]1C(C)(C)CCC[C@]21C | . | . | . | . | . | / | /
CCn1c2ccccc2c2cc(NC(=O)CSc3nnc(-c4ccc(OC)c(OC)c4)n3N)ccc21 | . | . | . | . | . | / | /
CCOC(=O)CSc1nc(N)c(C#N)c(-c2ccc(OCC)cc2)c1C#N | 12.9 | . | . | . | . | . | .
CC(=O)c1ccc(-c2nc3ccccc3n2C)o1 | 67 | . | . | . | . | 57 | 59
NC(CCc1ccccc1)c1csc(NC(=O)NCC2CCCCC2)n1 (stereo not drawn) | . | . | . | . | . | / | /
COC(=O)C1CN(Cc2cn(CCOC(C)=O)nn2)CCS(=O)(=O)N1Cc1ccc(Cl)cc1 (stereo not drawn) | . | . | . | . | . | / | /
COc1cccc(CN(C)Cc2cc(=O)oc3cc(O)c(Cl)cc23)c1 | 38 | . | . | . | . | 28 | 37
O=C(c1nc2nc(-c3ccccc3)cc(C(F)(F)F)n2n1)N1CCOCC1 | . | . | . | . | . | / | /
c1ccc2c(c1)NC1(CCCCC1)n1c-2nc2ccccc21 | 63 | . | . | . | . | . | 12
Cc1cc(=O)oc2c(CN3CCN(CCO)CC3)c(O)ccc12 | 119.9 | . | . | . | . | 65.4 | 68.5
COc1cccc(Oc2c(C)oc3c(CN4CCCC4)c(O)ccc3c2=O)c1 | 75 | . | . | . | . | 74 | 78
CCOC(=O)C(NC(=O)CC)(Nc1ccc(S(N)(=O)=O)cc1)C(F)(F)F (stereo not drawn) | . | . | . | . | . | / | /
CCC(=O)N[C@@H]1C=C[C@@H](CC(=O)NCc2ccccc2F)O[C@@H]1CO | . | . | . | . | . | / | /
CC(=O)Oc1ccc2c(=O)c(N3C(=O)c4ccccc4C3=O)c(C)oc2c1C | 27 | . | . | . | . | 34 | 31
COC(=O)c1ccc(OCC(O)CN2CCc3cc(OC)c(OC)cc3C2c2ccccc2)cc1 (stereo not drawn) | 66.9 | . | . | . | . | . | .
